# High-throughput results: PubChem, several laboratories
# RAD54 inh = RAD54 (human) branch migration inhibition; Q92698; RAD54 Holliday junction branch migration, FAM/BHQ fluorescence; inhibition, % at 10.4 µM; hit rate 0.14% among 360,000; AID 602329;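 active means mean normalized replicate activity at least 40 and at least half of replicates scoring 40 or more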;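 further: inhibitors cause a drop in the FAM fluorescence signal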
# CendR NRP1 mod = modulators of CendR peptide binding to human neuropilin-1. O14786. FAM-RPARPAR peptide binding to NRP-1, fluorescence polarization. inhibition, % at 25 µM. hit rate 0.85% among 360,000;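 active means inhibition or corrected inhibition above about 18%, plus a signal ratio from 0.5 to 1.5, limit read from the data, passing the limit was not always enough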
# miR-122 sensor = inhibitors of miR-122 in Huh7 cells; Huh7 miR-122 Renilla luciferase sensor, 48 h; neutral wells = 0, positive control = 100; activation (reporter increase), % at 12.5 µM; hit rate 0.3% among 340,000; AID 602342;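 active means mean replicate activation score at least 90 and every replicate individually at or above 90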;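 further: higher luciferase means less miR-122 activity so hits act as miR-122 inhibitors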
# FID counter = counter-screen for HCV NS3 helicase inhibitors: DNA intercalator displacement; DNA fluorescent intercalator displacement, fluorescence; inhibition, % at 7.9 µM; hit rate 0.17% among 290,000; AID 1845; in the data active means inhibition above about 37%;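 further: higher means more ethidium bromide displaced from hairpin DNA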
# RAD52 anneal inh = blocks human RAD52 DNA annealing; AID 651710; recombinant RAD52 DNA annealing, FRET fluorescence; hit rate 0.46% among 360,000; inhibition, % at 18.7 µM;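 active means every replicate showing at least 50% inhibition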
# Target sequence (P43351 whole entry, looked up): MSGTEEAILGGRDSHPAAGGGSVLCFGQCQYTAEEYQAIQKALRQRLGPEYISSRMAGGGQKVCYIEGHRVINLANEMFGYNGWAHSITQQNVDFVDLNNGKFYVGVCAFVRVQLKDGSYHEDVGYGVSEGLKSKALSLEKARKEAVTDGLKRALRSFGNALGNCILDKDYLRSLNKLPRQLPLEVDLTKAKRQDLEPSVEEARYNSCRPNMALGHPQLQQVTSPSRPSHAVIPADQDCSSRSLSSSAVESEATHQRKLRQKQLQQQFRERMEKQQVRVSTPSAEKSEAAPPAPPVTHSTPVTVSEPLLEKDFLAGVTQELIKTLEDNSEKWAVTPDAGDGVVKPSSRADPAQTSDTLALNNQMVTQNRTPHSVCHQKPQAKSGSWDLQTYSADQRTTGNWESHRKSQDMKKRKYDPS
# Glyco luc inh = blocks N-linked glycosylation in D54 reporter cells; hit rate 0.23% among 360,000; AID 588692; reporter increase, % at 12.5 µM; D54 ERlucT glycosylation luciferase reporter, 24 h; percent of 100 nM tunicamycin response;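 active means mean luciferase reporter signal, scaled so untreated is 0 and the glycosylation-blocking control 100, at or above a set limit in every replicate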;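 further: luciferase carries N-glycosylation sites so blocking glycosylation raises the light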
# Hits are given with their value; n = inactive; u = inconclusive; x = no result shown; ! = a repeat was not active; [ ] = remark or other dose. Sampled rows, rich in hits. Any-hit rate of the full collection: about 1.5%.
SMILES,RAD54 inh,CendR NRP1 mod,miR-122 sensor,FID counter,RAD52 anneal inh,Glyco luc inh
O=C(NC(=S)Nc1ccccc1N1CCCCC1)c1ccco1,n,n,n,n,n,n
CCOc1cc(/C=C2\SC(=Nc3ccc(F)cc3)N(c3ccc(F)cc3)C2=O)ccc1OCC(=O)O,x,x,x,44.3,x,x
COc1ccc(NC(=O)Nc2ccc3c(c2)CC(=O)N([C@@H](C)CO)C[C@H](C)[C@@H](CN(C)C(=O)Nc2ccc(OC)cc2)O3)cc1,n,x,n,x,n,x
O=c1c2ccccc2nc2n1C(CSc1ccccc1)CS2 (configuration not stated),x,n,n,n,n,n
CC(C)(C)C(C(=O)NC1CCCC1)N1CCN(c2ncccc2C#N)CC1 (configuration not stated),x,30,x,x,n,x
O=S(=O)(c1ccccc1)N(CC(O)COc1ccccc1)c1ccccc1 (configuration not stated),n,n,131,n,n,n
CCCN(C(=O)CSc1cc(-c2ccccc2)c2ccc(OC)cc2n1)C1CCS(=O)(=O)C1 (configuration not stated),x,n,x,n,x,n
COc1ccc(S(=O)(=O)N(C)C[C@H]2Oc3c(NC(=O)Nc4ccccc4)cccc3C(=O)N([C@H](C)CO)C[C@H]2C)cc1,x,x,n,x,x,x
N#Cc1c(N2CCCC(O)C2)nc(N)c2c(N)nc3c(c12)CC(=O)N3C12CC3CC(CC(C3)C1)C2 (configuration not stated),n,n,x,n,x,41
O=C(N[C@H]1CC[C@H](CC(=O)N2CCOCC2)O[C@@H]1CO)c1ccccn1,n,x,x,x,n,x
O=C(CSc1nnc(-c2cccs2)o1)OC1CCCCC1,n,34,n,n,x,n
O=C(C[C@@H]1CC[C@H]2[C@@H](COC[C@H](O)CN2S(=O)(=O)c2ccccc2)O1)NCC1CCCCC1,n,x,n,x,53,x
Cc1cc(F)ccc1C(O)c1ncc(-c2ccccc2F)[nH]1 (configuration not stated),n,n,112,x,n,n
CCCNC(=O)C[C@H]1CC[C@@H]2[C@H](COC[C@@H](O)CN2CC2CCCCC2)O1,n,x,n,x,n,x
Cc1ccc(NC=C(S(=O)(=O)c2ccccc2)S(=O)(=O)c2ccccc2)cc1,x,28.6,x,n,x,n
CN(C)CC(=O)N[C@H]1C[C@@H]2O[C@H](CO)CC[C@@H]2O[C@@H]1CCc1ccc(C#Cc2ccccc2)cc1,x,x,x,x,59.7,x
CCOc1ccc(Br)cc1S(=O)(=O)NC1CCCC1,n,n,93,x,n,n
CCC(=O)Nc1ccc2c(c1)C(=O)N(C)C[C@@H](OC)[C@H](C)CN(CC1CC1)[C@H](C)CO2,n,x,x,x,n,x
O=S(=O)(c1cccs1)N1CCCCN2[C@H](CO)[C@H](c3ccc(Br)cc3)[C@H]2C1,n,x,n,x,n,x
COc1ccc(C2=CN(Cc3ccccc3)C(c3ccccc3)CC2=O)cc1 (configuration not stated),n,21,n,x,n,n
O=C(c1ccc(C(F)(F)F)cc1)N1CCC(=O)N(C(CO)Cc2ccccc2)CC1 (configuration not stated),n,26.5,n,x,n,n
C[C@@H]1CN([C@@H](C)CO)C(=O)c2cc(NC(=O)Nc3ccccc3)ccc2O[C@@H]1CN(C)Cc1ccc(C(=O)Nc2ccccc2N)cc1,n,x,170[16.7 µM],x,n,x
C[C@H](CO)N1C[C@H](C)[C@H](CN(C)C(=O)Nc2ccc3c(c2)OCO3)Oc2ccc(NC(=O)Nc3ccccc3)cc2C1=O,x,x,n,x,x,x
C[C@H]1CCCCO[C@H](CN(C)Cc2ccc(C(=O)O)cc2)[C@@H](C)CN([C@@H](C)CO)C(=O)c2cc(NC(=O)c3ccncc3)ccc2O1,n,x,n,x,102,x
Cc1ccc(S(=O)(=O)N(C)C[C@@H]2Oc3c(NS(=O)(=O)c4cn(C)cn4)cccc3C(=O)N([C@H](C)CO)C[C@@H]2C)cc1,x,x,x,x,n,x
SMILES,RAD54 inh,CendR NRP1 mod,miR-122 sensor,FID counter,RAD52 anneal inh,Glyco luc inh
CN1C(=O)c2cc(NC(=O)c3cccc(F)c3)ccc2OC[C@@H]2O[C@@H](CC(=O)NCC3CC3)CC[C@@H]21,x,x,x,x,n,x
CN(C)CCCNC(=O)/C(=C/c1ccc(-c2ccc([N+](=O)[O-])cc2)o1)NC(=O)c1ccccc1,n,n,n,n,n,n
CCCCC[C@H](C)N1C[C@H](COCc2ccccc2)Oc2cc(N3CC[C@H](O)C3)ccc2S1(=O)=O,x,n,x,x,n,x
Cc1sc2nc3c4ccccc4c(NCc4ccco4)nn3c(=O)c2c1C,n,n,n,n,x,n
O=C(CN(C1CCCCC1)S(=O)(=O)c1ccc(F)cc1)NCCCO,n,n,n,n,x,n
CCCCCc1ccc(CC(=O)O)cc1,x,38.4,n,n,x,n
O=c1ccsn1Cc1ccccc1,x,28,n,n,x,n
COCC(=O)Nc1ccc2c(c1)[C@H]1C[C@@H](CC(=O)NCc3ccncc3)O[C@@H](CO)[C@H]1O2,n,x,n,x,n,x
C[C@H](CO)N1C[C@H](C)[C@@H](CN(C)C(=O)Cc2ccccc2)Oc2cc(C#CC3CCCC3)ccc2S1(=O)=O,n,x,n,x,n,x
O=C(C1CCCCC1)N1C[C@H]2[C@@H](c3ccccc31)[C@@H](CO)N2C(=O)c1ccccc1,n,x,260[16.7 µM],x,n,x
O=C(C[C@H]1CC[C@H]2[C@@H](COC[C@H](O)CN2Cc2cccc(C(F)(F)F)c2)O1)NCc1ccc(F)cc1,n,x,n,x,n,x
S=C1NC2=C(CCCC2=C2SCCCS2)C(c2ccccc2)N1 (configuration not stated),x,n,x,n,n,n
C[C@H](CO)N1C[C@H](C)[C@@H](CN(C)C(=O)Nc2ccc(F)cc2)OCCCC[C@H](C)Oc2ccc(NC(=O)Nc3ccccc3)cc2C1=O,n,x,n,x,n,x
NC(N)=Nc1nc(-c2ccccc2)c2cc(F)ccc2n1,56,n,x,n,n,n
Cc1cccn2c(=O)c3cc(C(=O)NC4CCCC4)c(=N)n(CC4CCCO4)c3nc12 (configuration not stated),n,n,n,n,n,u
CO[C@@H]1CN(C)C(=O)c2ccc(NC(C)=O)cc2OC[C@@H](C)N(C(=O)c2ccccc2F)C[C@H]1C,n,x,n,x,x,x
COc1ccc2c(C)nc(Nc3nc(-c4ccccc4)cc(=O)[nH]3)nc2c1,n,n,n,n,n,94
CC(C)(C)c1ccc(SCCc2cccnc2)cc1,x,30.9,x,n,n,n
COc1cccc(NC(=O)Nc2ccc3c(c2)C(=O)N(C)C[C@H](OC)[C@@H](C)CN[C@H](C)CO3)c1,n,x,n,x,67,x
CCC(=O)N1CC2(CCN(Cc3nccs3)CC2)c2c(n(C)c3cc(OC)ccc23)[C@@H]1CO,x,x,x,x,n,x
